# Laboratory results: PubChem BioAssay AID1159580 (chemical genetic matrix, 2015)
# The whole screen tested about 5,500 compounds, of which about 2,000 (36%) were called active. Roughly 18% stayed inconclusive and do not appear here. Some of the results follow. A number with no mark means an inactive call. Cut-off read from the data, not from the text of the source: active = normalized growth mostly below about 0.91 (no sharp cut-off); inconclusive = no clear call, values can overlap the other calls; inactive = mostly above about 0.92.
# Experiment: chemical genetic growth profiling, strain panel (AID 1159580);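 note: tested at 20 µM; growth read once vehicle control cultures reached saturation at 30 °C; 1 = growth at the plate median or of vehicle wells; lower values mean less growth of the strain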
# Conditions: S. cerevisiae deletion strains, growth OD
smiles,measurement,setting,value
CCC(C)C(=O)O[C@H]1C[C@H](O)C=C2C=C[C@H](C)[C@H](CC[C@@H](O)C[C@@H](O)CC(=O)O)C21 (stereo not given in full),normalized growth,"locus YAL021C, strain ccr4, hits give low values",1.02
same,normalized growth,"locus YAL026C, strain drs2, hits give low values",1.03
same,normalized growth,"locus YAL030W, strain snc1, hits give low values",1
same,normalized growth,"locus YBL061C, strain skt5, hits give low values",1.01
same,normalized growth,"locus YBR009C, strain hhf1, hits give low values",0.966
same,normalized growth,"locus YBR023C, strain chs3, hits give low values",1.02
same,normalized growth,"locus YBR171W, strain sec66, hits give low values",1
same,normalized growth,"locus YBR231C, strain swc5, hits give low values",0.976
same,normalized growth,"locus YBR279W, strain paf1, hits give low values",1.02
same,normalized growth,"locus YCL011C, strain gbp2, hits give low values",1.02
same,normalized growth,"locus YCL016C, strain dcc1, hits give low values",1.03
same,normalized growth,"locus YCL061C, strain MRC1, hits give low values",1.01
same,normalized growth,"locus YCL069W, strain vba3, hits give low values",1.01
same,normalized growth,"locus YCR088W, strain abp1, hits give low values",1
same,normalized growth,"locus YDL005C, strain med2, hits give low values",1.03
same,normalized growth,"locus YDL040C, strain nat1, hits give low values",0.993
same,normalized growth,"locus YDR001C, strain nth1, hits give low values",1.01
same,normalized growth,"locus YDR069C, strain doa4, hits give low values",1.01
same,normalized growth,"locus YDR137W, strain rgp1, hits give low values",1.3 [resistant] (active)
same,normalized growth,"locus YDR159W, strain sac3, hits give low values",0.937
same,normalized growth,"locus YDR195W, strain ref2",0.952
same,normalized growth,"locus YDR297W, strain sur2, hits give low values",1.01
same,normalized growth,"locus YDR334W, strain swr1, hits give low values",0.994
same,normalized growth,"locus YDR335W, strain msn5, hits give low values",1.02
same,normalized growth,"locus YDR392W, strain spt3, hits give low values",0.987
same,normalized growth,"locus YEL003W, strain gim4, hits give low values",1.02
same,normalized growth,"locus YEL037C, strain rad23, hits give low values",1.02
same,normalized growth,"locus YEL061C, strain CIN8 (second series), hits give low values",0.986
same,normalized growth,"locus YER015W, strain faa2, hits give low values",1
same,normalized growth,"locus YER016W, strain bim1, hits give low values",1.06
same,normalized growth,"locus YER111C, strain swi4, hits give low values",1.02
same,normalized growth,"locus YER155C, strain BEM2 (second series), hits give low values",1.02
same,normalized growth,"locus YFR010W, strain ubp6, hits give low values",0.995
same,normalized growth,"locus YGL167C, strain pmr1, hits give low values",1
same,normalized growth,"locus YGL173C, strain kem1, hits give low values",1.02
same,normalized growth,"locus YGL227W, strain vid30, hits give low values",1
same,normalized growth,"locus YGL240W, strain doc1, hits give low values",1.04
same,normalized growth,"locus YGL253W, strain hxk2, hits give low values",1.02
same,normalized growth,"locus YHR013C, strain ard1, hits give low values",1.02
same,normalized growth,"locus YHR027C, strain rpn1, hits give low values",1.01
same,normalized growth,"locus YHR030C, strain SLT2, hits give low values",0.977
same,normalized growth,"locus YHR079C, strain IRE1, hits give low values",0.975
same,normalized growth,"locus YHR142W, strain chs7, hits give low values",1.02
same,normalized growth,"locus YJL092W, strain hpr5, hits give low values",1.01
same,normalized growth,"locus YJL095W, strain BCK1 (second series), hits give low values",1.02
same,normalized growth,"locus YJL095W, strain BCK1, hits give low values",0.965
same,normalized growth,"locus YJL115W, strain asf1, hits give low values",1.01
same,normalized growth,"locus YJL129C, strain trk1, hits give low values",1.02
same,normalized growth,"locus YJL154C, strain vps35, hits give low values",1.01
same,normalized growth,"locus YJL164C, strain tpk1, hits give low values",1.01
same,normalized growth,"locus YJL166W, strain qcr8, hits give low values",0.992
same,normalized growth,"locus YJL187C, strain SWE1, hits give low values",1.01
same,normalized growth,"locus YJR066W, strain TOR1, hits give low values",0.907
same,normalized growth,"locus YKL160W, strain elf1, hits give low values",1.05
same,normalized growth,"locus YKR026C, strain gcn3, hits give low values",0.99
same,normalized growth,"locus YKR091W, strain srl3, hits give low values",1
same,normalized growth,"locus YLL001W, strain dnm1, hits give low values",0.961
same,normalized growth,"locus YLL026W, hits give low values",1
same,normalized growth,"locus YLL041C, strain sdh2, hits give low values",0.991
same,normalized growth,"locus YLR027C, strain aat2, hits give low values",1
same,normalized growth,"locus YLR113W, strain HOG1, hits give low values",1
same,normalized growth,"locus YLR221C, strain rsa3, hits give low values",0.998
same,normalized growth,"locus YLR258W, strain gsy2, hits give low values",1.03
same,normalized growth,"locus YLR262C, strain YPT6 (second series), hits give low values",1.12
same,normalized growth,"locus YLR320W, strain mms22, hits give low values",0.963
same,normalized growth,"locus YLR342W, strain FKS1, hits give low values",1.02
same,normalized growth,"locus YLR357W, strain rsc2, hits give low values",1
same,normalized growth,"locus YLR370C, strain arc18, hits give low values",1.02
same,normalized growth,"locus YLR384C, strain iki3, hits give low values",0.991
same,normalized growth,"locus YML120C, strain ndi1, hits give low values",1.02
same,normalized growth,"locus YMR058W, strain fet3, hits give low values",1.01
same,normalized growth,"locus YMR125W, strain sto1, hits give low values",1.04
same,normalized growth,"locus YMR129W, hits give low values",1
same,normalized growth,"locus YMR205C, strain PFK2, hits give low values",0.972
same,normalized growth,"locus YMR231W, strain pep5, hits give low values",1
same,normalized growth,"locus YNL071W, strain lat1, hits give low values",1
same,normalized growth,"locus YNL183C, strain NPR1, hits give low values",0.902
same,normalized growth,"locus YNL209W, strain ssb2, hits give low values",1.01
same,normalized growth,"locus YNL248C, strain rpa49, hits give low values",1.03
same,normalized growth,"locus YNL322C, strain KRE1 (second series), hits give low values",1.06
same,normalized growth,"locus YNR049C, strain mso1, hits give low values",1.01
same,normalized growth,"locus YOR001W, strain rrp6, hits give low values",0.992
same,normalized growth,"locus YOR070C, strain gyp1, hits give low values",1
same,normalized growth,"locus YOR080W, strain dia2, hits give low values",0.999
same,normalized growth,"locus YOR083W, strain WHI5, hits give low values",1.01
same,normalized growth,"locus YOR106W, strain vam3, hits give low values",1.04
same,normalized growth,"locus YOR231W, strain MKK1, hits give low values",0.954
same,normalized growth,"locus YOR265W, strain rbl2, hits give low values",1
same,normalized growth,"locus YOR270C, strain vph1, hits give low values",0.946
same,normalized growth,"locus YOR290C, strain snf2, hits give low values",1.05
same,normalized growth,"locus YPL051W, strain arl3, hits give low values",1.06
same,normalized growth,"locus YPL078C, strain atp4, hits give low values",1.05
same,normalized growth,"locus YPL106C, strain sse1, hits give low values",1.02
same,normalized growth,"locus YPL240C, strain hsp82, hits give low values",1.01
same,normalized growth,"locus YPL256C, strain CLN2, hits give low values",1.01
